Rows were chosen to be rich in hits. Some 5.2% of all compounds tested hit in one or more screens of this group.
Tau fibril ThT – inhibitors of human tau fibril formation, thioflavin T binding; 270,000 compounds, 2.1% hits; Potency, µM (series often up to 57.4 µM), inactives show at the top dose activity, negative = inhibition, hits mostly inhibitors; P10636; recombinant tau K18 P301L, heparin-induced fibrillization, ThT fluorescence; further: potency means the concentration at half of the fitted maximal effect; nearly all actives have a fitted effect of over 55% in size
Target sequence (P10636 561-689 P618L limits assumed): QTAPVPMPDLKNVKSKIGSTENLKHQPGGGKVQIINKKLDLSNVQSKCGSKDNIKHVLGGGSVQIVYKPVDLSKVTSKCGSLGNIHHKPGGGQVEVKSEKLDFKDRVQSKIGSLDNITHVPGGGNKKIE
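Tau K18 P301L fragment (15 uM unlabeled plus 0.24 uM Alexa 594-labeled) in 100 mM sodium acetate pH 7 with compound, fibrillization induced by 20 uM heparin for 6 hr at 37 C. Thioflavin T (30 uM) added, fluorescence read after 1 hr (ex 450, em 510 nm).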
Sfp inh – Sfp phosphopantetheinyl transferase inhibition. Q9F4F7. Biochemical Sfp PPTase activity, qHTS. Potency, µM, inactives show largest response in the series, negative = inhibition, actives largely listed as inhibitors. 310,000 compounds, 3.5% hits;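 further: the enzyme is Sfp with the accession as filed and its product quenches rhodamine fluorescence; potency means the concentration at half of the fitted maximal effect; 0% = enzyme reaction without inhibitor and -100% = no enzyme wells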
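Reaction rates are the 30-min fluorescence difference (ex 525, em 598 nm) in wells containing 15 nM Sfp, 5 uM rhodamine-CoA and 12.5 uM BHQ-2-YbbR at pH 7.6 with 10 mM MgCl2.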
FBPA coupling cs – counter-screen for Giardia aldolase inhibitors: coupling enzyme system; AID 2472; 290,000 compounds, 0.67% hits; activity change, negative = inhibition, % at 58.2 µM, hits read low; coupling enzyme system counterscreen, AmpLite Red fluorescence; in the data active means activity change below about -30%
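Counterscreen of the coupled detection system alone, without aldolase: glyceraldehyde-3-phosphate coupling enzymes plus AmpLite Red readout. Compounds at 57.5 uM final, 10 min RT preincubation, 20 min RT reaction, fluorescence 525/598 nm.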
Tau fluor cs – counter-screen for tau fibril formation inhibitors. tau K18 P301L (four-repeat tau fragment) Alexa594 fluorescence, heparin fibrillization. 280,000 compounds, 0.93% hits. Potency, µM (doses to about 57.7 µM), for inactives: top-dose activity change, negative = decrease; further: potency means the concentration at half of the fitted maximal effect; nearly all actives have a fitted effect of over 55% in size
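Human K18 P301L tau (15 uM unlabeled plus 0.24 uM Alexa 594-labeled, final) in 100 mM sodium acetate pH 7 was mixed with compound and 20 uM heparin and incubated 6 hr at 37 C.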
Tau fibril FP – inhibitors of human tau fibril formation | P10636 | K18 P301L tau heparin fibrillization, Alexa594 FP, 6 h | Potency, µM (highest dose often 57.7 µM), inactives show at the highest dose activity, negative = inhibition, hits mostly inhibitors | 280,000 compounds, 0.39% hits | AID 1468; further: potency means the concentration at half of the fitted maximal effect; nearly all actives have a fitted effect of over 55% in size
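Read-out: fluorescence polarization of Alexa 594-labeled tau (0.24 uM), 555 nm excitation, 632 nm emission. Mixtures held 15 uM unlabeled K18 P301L, compound and 20 uM heparin, pH 7 acetate buffer, incubated 6 hr at 37 C.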
Numbers without * were called inactive; ? = inconclusive; . = no result shown; ! = a repeat was not active; [ ] = dose if it differs, or a comment. Unless noted, the call rests on the fitted dose curve; in most records, active means well fitted curve in the direction sought with a large enough effect; inconclusive means small, poorly fitted or top-dose-only effect, or another doubt; inactive means no such curve, though single readings can be large; an effect the other way counts as inactive or inconclusive. Unless noted, on the % scale 0 is the no-effect control and ±100 the full control effect.

SMILES	Tau fibril ThT	Sfp inh	FBPA coupling cs	Tau fluor cs	Tau fibril FP
Cc1cc2c(cc1Cl)C(c1ccccc1C)CC(=O)O2 (centres undefined)	-17.7%[81.4 µM]	-8.1%	-0.8	?	-17.5%[81.3 µM]
On1onc2c3cc(-c4ccccc4)nc3ccc21	3.98µM*	-7.7%	-11.9	12.6µM*[quencher]	?
COc1ccccc1-c1nnc(C2CCN(S(=O)(=O)c3ccc(CC(C)C)cc3)CC2)o1	-10.8%	.	.	-11.9%	7.3%
O=C(c1ccco1)N1CCN(c2nc(C3CC3)nc3sc4c(c23)CCCC4)CC1	?	79.4µM*	2.4	-7.7%	5.3%
COc1ccc(-c2ccnc3nc(Sc4ncc(C(F)(F)F)cc4Cl)nn23)cc1	-9.9%	-0.3%	-5.9	?	-13.2%
CCn1cc(C(=O)NCc2ccc(C)o2)c2cc(OC)c(OC)cc2c1=O	?	35.5µM*	-4.7	-14.1%	?
CCc1nnc(SC(CC)C(=O)Nc2cccc(OC)c2)c2cc3oc(C)cc3n12 (centres undefined)	?	.	.	-19.4%	-10.4%
Cc1cc(C(=O)N/N=C/c2ccc(O)c(O)c2O)c(C)n1-c1ccccc1	3.4%	8.91µM*	-32.6*	-3.1%	7.8%
COc1ccccc1NC(=O)c1cc2cc(Br)ccc2cc1O	.	?	-19.7	6.31µM*[quencher]	-6.0%
Cc1cccc(CCNC(=O)C2CCC(CNS(=O)(=O)c3c(C)cc(C)cc3C)CC2)c1 (centres undefined)	-17.2%	.	.	-0.3%	5.4%
CCC1(C)Cc2c(sc3[nH]c(=O)[nH]c(=O)c23)CS1 (centres undefined)	?	22.4µM*	5.0	-10.2%	-14.0%
Cc1ccc(/C=C/C(=O)NCc2ccc3c(c2)OCO3)o1	-7.4%	-91.0%	-0.3	0.8%	-2.8%
O=C(CSc1nnc(NC(=O)C2CCC2)s1)Nc1ccc(N2CCOCC2)cc1	6.31µM*	-4.7%	-5.7	-28.7%	6.3%
Nc1nc2ccc([N+](=O)[O-])c(N)c2s1	11.2µM*	89.1µM*	-0.8	?	?
O=C(Nc1sc2c(c1C(=O)c1ccc(Cl)cc1)CCCC2)c1cccnc1	?	31.6µM*	5.1	?	-12.2%
O=C(O)Cc1cc2ccccc2nc1C(=O)O	-12.8%	79.4µM*	0.9	-9.8%	1.7%
CSc1ccc(C(=S)N2CCN(Cc3ccccc3)CC2)cc1	-18.5%	14.1µM*	0.4	-25.1%	7.0%
Nc1c(C(=O)NCc2ccco2)sc2nc(N3CCOCC3)c3c(c12)CCCC3	?	12.6µM*	-8.8	-12.0%	?
O=C(O)C1Nc2c(O)cc(Cl)c([N+](=O)[O-])c2C2C=CCC12 (centres undefined)	7.94µM*	56.2µM*	-8.3	7.08µM*[quencher]	14.1µM*
COc1ccc(NC(=O)N2CC[C@@]3(CCCN(C(=O)c4cccn4C)C3)C2)cc1	.	17.9%	1.4	.	.
N#C/C(=C\c1ccc(N2CCOCC2)o1)c1nc2ccccc2[nH]1	7.94µM*	31.6µM*	-48.9*	?	-11.3%
CC1=C(CC(=O)c2ccc(Cl)cc2)C(=O)c2ccccc2C1=O	?	44.7µM*	-40.2*	?	?
O=c1c(O)cc(C2Oc3cc(O)cc(O)c3CC2O)cc2c(C3Oc4cc(O)cc(O)c4CC3O)cc(O)c(O)c12 (centres undefined)	0.501µM*	7.08µM*	-74.7*	8.91µM*[quencher]	1µM*
Cc1cc(C(=O)O)ccc1-c1ccc(/C=C2\NC(=O)N(Cc3ccccc3Cl)C2=O)o1	10.1%	12.6µM*	-12.4	6.9%	4.0%
CCOc1ccc(-c2c(C)nn3c(-c4ccccc4)c(C(=O)NCCOC)cnc23)cc1OCC	?	.	.	-9.2%	2.9%
SMILES	Tau fibril ThT	Sfp inh	FBPA coupling cs	Tau fluor cs	Tau fibril FP
COc1ccc(C2C=C(c3cccs3)Nc3nc(CCCO)nn32)cc1 (centres undefined)	?	15.8µM*	-8.4	-12.0%	?
Cc1nnc(Sc2cc(NCCCO)c([N+](=O)[O-])c3nonc23)s1	6.31µM*	3.16µM*	-36.5*	?	-14.1%
CC1=CN2C(=N)/C(=C/c3ccc(Sc4ccc(Cl)cc4)o3)C(=O)N=C2S1	12.6µM*	19.5%	0.2	?	-9.3%
COc1ccccc1N1CCN(C(=O)c2cn(C)c3ccc(S(=O)(=O)N(C)C4CCCCC4)cc3c2=O)CC1	-2.7%	.	.	-6.8%	2.1%
CC[C@H](C)C(=O)O[C@H]1C[C@@H](C)C=C2C=C[C@H](C)[C@H](CC[C@@H]3C[C@@H](O)CC(=O)O3)[C@H]21	?	7.9%	-46.6*	-6.0%	-7.6%
CC(C)c1onc(C(=O)Nc2sc3c(c2C#N)CCC3)c1[N+](=O)[O-]	?	56.2µM*	7.5	-18.1%	1.4%
O=C(CN1C(=O)COc2ccc(S(=O)(=O)N3CCCCCC3)cc21)NCCc1ccccc1	-3.2%	.	.	-14.8%	5.7%
CCn1c(SCc2nc3sc(C(=O)O)c(C)c3c(=O)[nH]2)nnc1-c1ccc(Cl)cc1	-15.5%	-1.7%	8.6	-1.5%	-0.2%
CCC(=O)N1CCc2cc(CNC(=O)c3ccc(OC)cc3)ccc21	-5.1%	.	.	6.8%	-0.3%
COc1ccc(-n2c(/C=C/c3ccccc3F)nc3cc(OC)c(OC)cc3c2=O)cc1Cl	1.6%	.	.	-4.5%	3.1%
O=C(C[n+]1ccc(C(=O)N/N=C/c2ccc(Br)cc2)cc1)c1ccccc1	12.6µM*	-23.9%	-0.2	?	-8.8%
COC(=O)CC1C(=O)NCCN1C(=S)NC(=O)c1ccccc1[N+](=O)[O-] (centres undefined)	-9.6%	79.4µM*	0.1	-1.4%	6.8%
COc1ccc(C2/C=C\CN([S+](=O)([O-])c3ccc4ccccc4c3)C(C)C(=O)N2Cc2ccc(F)cc2)cc1 (centres undefined)	.	3.0%	0.0	.	.
C(=N\Nc1nc2ccccc2[nH]1)/c1ccc2c(c1)OCO2	7.94µM*	-79.8%	-1.4	?	13.2%
C(=N\Nc1nc2ccccc2[nH]1)/c1ccncc1	?	4.8%	-0.6	-21.7%	?
CCOC(=O)c1c(N)n(CC(C)NC(=O)C2CC2)c2nc3ccccc3nc12 (centres undefined)	-6.2%	0.0%	7.2	-0.7%	-9.0%
C/C(=N/NC(=O)c1ccccn1)c1ccncc1	.	56.2µM*	3.2	.	.
COc1ccc(NC(=O)C(c2ccccn2)N(C(C)=O)c2ccc(C)cc2)cc1 (centres undefined)	-12.0%	-3.7%	2.2	-6.2%	-2.8%
Cc1ccc(-c2nnc(Nc3ccc(C(N)=O)cc3)c3ccccc23)cc1S(=O)(=O)N1CCCCC1	-7.3%	.	.	?	28.2µM*
COc1cc(C2NC(=O)c3c(sc4c3CCN(C)C4)N2)ccc1OC(=O)c1ccccc1 (centres undefined)	12.6µM*	.	.	-13.7%	-6.3%
Cc1nc2cccnc2n1-c1cccc(C(=O)N2CCN(c3cccc(Cl)c3)CC2)c1	-11.6%	.	.	-13.9%	1.7%
Fc1ccc(-n2c(-c3ccc4ccccc4n3)n[nH]c2=S)cc1	-0.9%	22.7%	0.5	1.6%[2.34 µM]	-6.0%[2.34 µM]
CSc1cccc(NC(=O)CN2C(=O)COc3ccc(S(=O)(=O)N4CCC(C)CC4)cc32)c1	3.4%	.	.	?	-12.7%
COc1cc(OC)c2c(-c3ccccc3)cc(=O)oc2c1C(CCN1CCCCC1)c1ccc2c(c1)OCO2 (centres undefined)	-6.4%	12.6µM*!	1.3	5.5%	7.5%
